# Results reported in PubChem BioAssay (Tox21).
# “And” between values parts separate entries of the source, which are not always exact repeats. Identical values can stand only once. Unmarked numbers belong to inactive results. Inconclusive results are not listed. A call without a number means that no potency is given here. The source made the active and inactive calls. Unless noted, the call rests on the fitted dose curve.
# Key:
# [1] = Nuclear factor erythroid 2-related factor 2/antioxidant responsive element (Nrf2/ARE) small molecule agonists: luciferase reporter gene qHTS assay in human keratinocytes (AID 1919969); further: nearly all actives have a fitted effect of over 35% in size; further: potency means the concentration at half of the fitted maximal effect
# [2] = G protein-coupled receptor (GPCR) small molecule agonists, calcium flux assay: HEK293 wild type cell line counter screen (AID 1920065)
# In short: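 Readout: fluorescence at 480 nm excitation/540 nm emission, sampled at 1 s intervals for 3 min. Cells had been cultured 18 h, then dye-loaded 1 h at 37 C before compound or ATP addition.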
# [3] = p53 small molecule agonists, cell-based qHTS assay with human liver microsomes (AID 1963577);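 further: p53 response element beta-lactamase reporter cells with liver microsomes plus NADPH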
# In short: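 p53RE-bla cells; 5 h settle, 37 C/5% CO2; cpd + HLM 0.5 mg/mL + NADPH 0.5 mg/mL (final); 16 h 37 C; LiveBLAzer 2 h RT dark; fluorescence readout.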
# [4] = p53 small molecule agonists, cell-based qHTS assay with rat liver microsomes (AID 1963578)
# In short: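 Rat liver microsome activation: microsomes 0.5 mg/mL, NADPH 0.5 mg/mL final; p53RE-bla cells, 16 h 37 C; LiveBLAzer readout, 2 h RT dark.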
# [5] = p53 small molecule agonists, cell-based qHTS assay with human liver microsomes: qHTS cell viability counter screen (AID 1963579); further: nearly all actives have a fitted effect of over 45% in size; further: potency means the concentration at half of the fitted maximal effect
# In short: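 Luminescent CellTiter-Glo read-out, 30 min at room temperature, gauged cytotoxicity in p53RE-bla cells exposed 16 h at 37 C to DMSO-dissolved compounds with metabolic activation by human liver microsomes and NADPH, each 0.5 mg/mL final.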
# [6] = p53 small molecule agonists, cell-based qHTS assay with rat liver microsomes: qHTS cell viability counter screen (AID 1963580); further: nearly all actives have a fitted effect of over 45% in size
# In short: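 Viability is assessed in parallel with the p53 reporter read: HCT-116 p53RE-bla cells receive compounds plus rat microsomes and NADPH (0.5 mg/mL final apiece), incubate 16 h at 37 C, and then CellTiter-Glo luminescence is recorded.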
# [7] = p53 small molecule agonists, cell-based qHTS assay (AID 1963582; active means well fitted activation curve with a large enough effect in the signal ratio in the repeat runs, not every such curve was filed as active; the % refers to the signal ratio)
# In short: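 Compounds are pin-transferred in DMSO onto p53RE-bla cells and incubated 16 h at 37 C. The B/G FRET beta-lactamase substrate is then applied for 2 h at RT and fluorescence recorded.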
# [8] = molecular target: 5-hydroxytryptamine receptor 2A (Homo sapiens) (UniProt P28223); assay: 5-hydroxytryptamine receptor 2A (HTR2A) small molecule antagonists, cell-based qHTS assay (AID 1963586); further: nearly all actives have a fitted effect of over 45% in size
# In short: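 Antagonist-mode intracellular calcium assay: DOI (4 nM) added after 5 min compound pre-incubation at room temperature to dye-loaded HTR2A-CHO cells. Fluorescence followed for 3 min, sampled every second.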
# [9] = molecular target: Muscarinic acetylcholine receptor M1 (Homo sapiens) (UniProt P11229); assay: Cholinergic receptor muscarinic 1 (CHRM1) small molecule antagonists, cell-based qHTS assay (AID 1963588); further: nearly all actives have a fitted effect of over 40% in size; further: potency means the concentration at half of the fitted maximal effect
# In short: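 CHRM1-CHO calcium-flux assay, antagonist mode. Cells were seeded 18 h, dye-loaded 1 h at 37 C and given compound for 5 min at RT, then acetylcholine was added at 50nM. FDSS fluorescence was read 3 min; 15 concentrations, three runs.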
# [10] = molecular target: Muscarinic acetylcholine receptor M1 (Homo sapiens) (UniProt P11229); assay: Cholinergic receptor muscarinic 1 (CHRM1) small molecule agonists, cell-based qHTS assay (AID 1963589); further: nearly all actives have a fitted effect of over 35% in size
# In short: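 Each compound was tested at 15 concentrations across three independent runs on dye-loaded CHO cells stably expressing human CHRM1, reading intracellular calcium fluorescence kinetically at 1 sec intervals.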
# [11] = molecular target: Beta-2 adrenergic receptor (Homo sapiens) (UniProt P07550); assay: Adrenergic beta2 receptor (ADRB2) small molecule antagonists, cell-based qHTS assay (AID 1963592); further: series mostly up to about 92 µM; nearly all actives have a fitted effect of over 50% in size
# In short: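 Cells (CHO, stable ADRB2 overexpression) incubated 18-20hr at 37C; compounds added from DMSO; agonist mix (1nM isoproterenol, 100uM IBMX, 25uM Ro-20-1724) added; 0.5hr RT; d2-cAMP and anti-cAMP-cryptate added; 1hr RT; 665/615 nm read.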
# [12] = molecular target: D(2) dopamine receptor (Homo sapiens) (UniProt P14416); assay: Dopamine D2 receptor (DRD2) small molecule agonists, cell-based qHTS assay (AID 1963594); further: nearly all actives have a fitted effect of over 35% in size
# In short: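 HEK293 cells stably expressing human DRD2, pre-treated with PDE inhibitor Ro20-1724 (0.1 mM final) and compound 10 min at room temperature, then stimulated with NKH477 (200nM […]) for 30 min. cAMP read by HTRF (665/620 nm).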
# [13] = molecular target: D(2) dopamine receptor (Homo sapiens) (UniProt P14416); assay: Dopamine D2 receptor (DRD2) small molecule antagonists, cell-based qHTS assay (AID 1963595; active means well fitted inhibition curve with a large enough effect in the signal ratio in the repeat runs, with a control signal flat; the % refers to the signal ratio; further: potency means the concentration at half of the fitted maximal effect)
# In short: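 DRD2-HEK293; 0.1 mM Ro20-1724; cpd 10 min RT; NKH477 200 nM + quinpirole 12 nM, 30 min RT; HTRF cAMP (cAMP-d2/anti-cAMP cryptate), 665/620 nm ratio after 1 h.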
# [14] = molecular target: Gonadotropin-releasing hormone receptor (Homo sapiens) (UniProt P30968); assay: Human gonadotropin-releasing hormone receptor (GnRHR) small molecule agonists, calcium flux assay in GnRHR-HEK293 cells (AID 1920063); further: nearly all actives have a fitted effect of over 35% in size
# In short: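 Fluorescence kinetics (480 nm excitation, 540 nm emission; 3 min, 1 s steps) report calcium mobilisation in human GnRHR-HEK293 cells in agonist mode. Dye incubation: 1 h, 37 C.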
# [15] = molecular target: KiSS-1 receptor (Homo sapiens) (UniProt Q969F8); assay: Human kisspeptin (KISS1R) small molecule agonists, calcium flux assay in KISS1R-HEK293 cells (AID 1920064; active means well fitted activation curve with a large enough effect in the repeat runs)
# In short: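 Measures KISS1R agonism through calcium-sensitive dye fluorescence in stably transfected HEK293 cells, read for 3 min after pin-tool compound delivery; 15-point titrations in triplicate.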
# [16] = p53 small molecule agonists, cell-based qHTS assay: qHTS cell viability counter screen (AID 1963581); further: nearly all actives have a fitted effect of over 45% in size; further: potency means the concentration at half of the fitted maximal effect
# In short: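 In the same plates used for the p53 bla reporter, HCT-116 cells given compounds for 16 h at 37 C received CellTiter-Glo; luminescence was recorded 30 min later at room temperature.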
# [17] = molecular target: 5-hydroxytryptamine receptor 2A (Homo sapiens) (UniProt P28223); assay: 5-hydroxytryptamine receptor 2A (HTR2A) small molecule agonists, cell-based qHTS assay (AID 1963587); further: nearly all actives have a fitted effect of over 30% in size
# In short: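 CHO cells stably expressing human HTR2A, plated 18 h, loaded with calcium dye 1 h at 37 C. Agonist mode: compounds added and intracellular calcium fluorescence recorded kinetically for 2 min at 1 sec intervals.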
# [18] = cAMP Responsive Elements (CRE) small molecule agonists, cell-based qHTS assay (AID 1963590)
# In short: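 Cell line: CRE-bla HEK 293T; medium DMEM/10% dialyzed FBS/0.1 mM NEAA/1 mM pyruvate/25 mM HEPES; 3 h compound exposure; beta-lactamase FRET readout after 2 h substrate loading at RT.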
# [19] = cAMP Responsive Elements (CRE) small molecule antagonists, cell-based qHTS assay (AID 1963591; active means well fitted inhibition curve with a large enough effect in the signal ratio in the repeat runs, not every such curve was filed as active; the % refers to the signal ratio)
# In short: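 Inhibition of NKH477-driven (0.25 uM final) CRE-beta-lactamase signal in HEK293T cells, 3 h compound exposure at 37 °C, detected by FRET substrate fluorescence.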
# [20] = molecular target: Beta-2 adrenergic receptor (Homo sapiens) (UniProt P07550); assay: Adrenergic beta2 receptor (ADRB2) small molecule agonists, cell-based qHTS assay (AID 1963593);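 further: CHO cells stably overexpressing human ADRB2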
# In short: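 CHO cells stably over-expressing ADRB2 were plated overnight at 37C, then dosed with compounds plus a stimulation mix containing 100uM IBMX and 25uM Ro-20-1724 for 0.5hr at room temperature. cAMP was measured by HTRF competition, 1hr.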
# KiSS-1 receptor (Homo sapiens), sequence (Q969F8 whole entry, looked up): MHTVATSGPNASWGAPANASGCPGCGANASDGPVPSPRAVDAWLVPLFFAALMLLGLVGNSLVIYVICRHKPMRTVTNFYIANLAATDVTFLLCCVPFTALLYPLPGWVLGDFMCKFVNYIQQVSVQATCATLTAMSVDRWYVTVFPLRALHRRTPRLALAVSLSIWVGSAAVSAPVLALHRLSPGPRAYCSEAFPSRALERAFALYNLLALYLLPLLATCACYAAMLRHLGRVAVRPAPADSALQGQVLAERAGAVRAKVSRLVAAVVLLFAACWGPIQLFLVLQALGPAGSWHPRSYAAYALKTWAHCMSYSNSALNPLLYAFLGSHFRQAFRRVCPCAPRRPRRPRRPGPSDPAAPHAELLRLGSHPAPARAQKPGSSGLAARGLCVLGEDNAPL
# 5-hydroxytryptamine receptor 2A (Homo sapiens), sequence (P28223 whole entry, looked up): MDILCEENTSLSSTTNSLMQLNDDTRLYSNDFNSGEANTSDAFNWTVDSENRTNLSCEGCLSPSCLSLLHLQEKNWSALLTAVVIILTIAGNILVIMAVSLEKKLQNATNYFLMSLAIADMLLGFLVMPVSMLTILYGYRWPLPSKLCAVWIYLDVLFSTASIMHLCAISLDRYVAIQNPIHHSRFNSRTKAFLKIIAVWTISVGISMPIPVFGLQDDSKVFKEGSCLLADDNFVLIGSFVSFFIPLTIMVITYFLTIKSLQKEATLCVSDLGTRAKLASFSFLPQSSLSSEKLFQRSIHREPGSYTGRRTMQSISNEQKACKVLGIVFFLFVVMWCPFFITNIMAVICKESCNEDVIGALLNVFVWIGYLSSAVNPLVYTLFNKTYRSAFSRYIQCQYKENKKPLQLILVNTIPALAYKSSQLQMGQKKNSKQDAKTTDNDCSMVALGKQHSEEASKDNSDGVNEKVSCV
# D(2) dopamine receptor (Homo sapiens), sequence (P14416 whole entry, looked up): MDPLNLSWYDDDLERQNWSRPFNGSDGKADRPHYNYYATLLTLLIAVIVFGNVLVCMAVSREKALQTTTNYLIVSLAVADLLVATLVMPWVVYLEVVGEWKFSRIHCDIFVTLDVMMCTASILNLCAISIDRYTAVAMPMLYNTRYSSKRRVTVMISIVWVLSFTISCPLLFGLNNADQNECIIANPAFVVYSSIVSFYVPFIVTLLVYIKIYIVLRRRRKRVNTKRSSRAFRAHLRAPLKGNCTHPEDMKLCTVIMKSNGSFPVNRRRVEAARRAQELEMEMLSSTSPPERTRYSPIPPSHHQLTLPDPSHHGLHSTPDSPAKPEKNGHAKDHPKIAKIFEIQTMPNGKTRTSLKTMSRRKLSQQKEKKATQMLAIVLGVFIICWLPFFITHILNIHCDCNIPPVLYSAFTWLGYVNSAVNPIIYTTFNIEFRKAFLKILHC
# Beta-2 adrenergic receptor (Homo sapiens), sequence (P07550 whole entry, looked up): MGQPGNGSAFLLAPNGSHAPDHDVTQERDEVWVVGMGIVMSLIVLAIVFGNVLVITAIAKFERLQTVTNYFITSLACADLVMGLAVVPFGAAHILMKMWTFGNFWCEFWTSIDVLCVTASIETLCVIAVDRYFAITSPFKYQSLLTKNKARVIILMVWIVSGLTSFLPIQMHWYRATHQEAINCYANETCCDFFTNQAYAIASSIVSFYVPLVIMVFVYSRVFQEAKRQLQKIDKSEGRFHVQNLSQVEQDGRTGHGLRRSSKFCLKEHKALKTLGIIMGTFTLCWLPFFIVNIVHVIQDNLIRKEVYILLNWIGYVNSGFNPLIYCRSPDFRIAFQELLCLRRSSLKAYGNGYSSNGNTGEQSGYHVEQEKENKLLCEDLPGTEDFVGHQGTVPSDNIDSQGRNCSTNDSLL
# Muscarinic acetylcholine receptor M1 (Homo sapiens), sequence (P11229 whole entry, looked up): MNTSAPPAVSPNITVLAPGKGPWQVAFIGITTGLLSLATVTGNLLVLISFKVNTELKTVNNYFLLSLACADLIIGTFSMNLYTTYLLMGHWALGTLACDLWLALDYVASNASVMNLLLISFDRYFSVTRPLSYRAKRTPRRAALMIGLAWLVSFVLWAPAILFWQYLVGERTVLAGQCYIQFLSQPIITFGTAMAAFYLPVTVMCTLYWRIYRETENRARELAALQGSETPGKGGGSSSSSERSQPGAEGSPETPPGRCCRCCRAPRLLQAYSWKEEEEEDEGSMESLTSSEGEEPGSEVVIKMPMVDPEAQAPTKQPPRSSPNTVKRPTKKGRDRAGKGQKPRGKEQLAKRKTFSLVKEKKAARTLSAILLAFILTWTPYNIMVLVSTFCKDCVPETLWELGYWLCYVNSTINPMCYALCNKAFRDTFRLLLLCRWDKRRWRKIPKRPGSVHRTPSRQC
# Gonadotropin-releasing hormone receptor (Homo sapiens), sequence (P30968 whole entry, looked up): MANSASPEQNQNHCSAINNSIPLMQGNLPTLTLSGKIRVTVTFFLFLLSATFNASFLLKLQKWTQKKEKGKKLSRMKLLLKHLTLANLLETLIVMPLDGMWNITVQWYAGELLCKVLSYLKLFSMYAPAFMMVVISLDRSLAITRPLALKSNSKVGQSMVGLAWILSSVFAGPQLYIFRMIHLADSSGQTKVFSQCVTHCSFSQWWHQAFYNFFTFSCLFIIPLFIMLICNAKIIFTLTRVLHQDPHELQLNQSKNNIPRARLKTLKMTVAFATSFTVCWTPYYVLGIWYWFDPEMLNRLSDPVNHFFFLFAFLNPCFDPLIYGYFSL
structure (smiles),measurement,setting,value
C1CN(SSN2CCOCC2)CCO1,Potency,[1],13.5 µM (active) and 68.6 µM (active)
same,Potency,[2],inactive
same,Potency,[3],inactive
same,Potency,[4],inactive
same,Potency,[5],inactive
same,Potency,[6],inactive
same,Potency,[7],inactive
same,Potency,[8],inactive
same,Potency,[9],inactive
same,Potency,[10],inactive
same,Potency,[11],inactive
same,Potency,[12],inactive
same,Potency,[13],inactive
ClC(Cl)(Cl)c1ccc(C(Cl)(Cl)Cl)cc1,Potency,[14],inactive
same,Potency,[15],inactive
same,Potency,[2],inactive
same,Potency,[3],inactive
same,Potency,[4],inactive
same,Potency,[5],inactive
same,Potency,[6],inactive
same,Potency,[16],inactive
same,Potency,[7],inactive
same,Potency,[8],inactive
same,Potency,[17],inactive
same,Potency,[9],inactive
same,Potency,[10],inactive
same,Potency,[18],inactive
same,Potency,[19],inactive
same,Potency,[11],inactive
same,Potency,[12],inactive
[Cl][Bi]([Cl])([c]1ccccc1)([c]1ccccc1)[c]1ccccc1,Potency,[1],1.53 µM (active)
same,Potency,[2],inactive
same,Potency,[3],inactive
same,Potency,[4],inactive
same,Potency,[5],4.05 µM (active)
same,Potency,[16],9.07 µM (active)
same,Potency,[8],inactive
same,Potency,[9],inactive
same,Potency,[11],inactive
same,Potency,[12],inactive
same,Potency,[13],13.6 µM (active)
C=C(C)CS(=O)(=O)O,Potency,[1],inactive
same,Potency,[15],inactive
same,Potency,[2],inactive
same,Potency,[5],inactive
same,Potency,[8],inactive
same,Potency,[17],inactive
same,Potency,[9],inactive
same,Potency,[10],inactive
same,Potency,[18],inactive
same,Potency,[19],inactive
same,Potency,[11],inactive
same,Potency,[12],inactive
same,Potency,[13],inactive
CCN(CC)CCCC(C)Nc1ccnc2cc(Cl)ccc12 (stereo unspecified),"activity, positive = activation",[1],-10.3% [at 8.39 µM] and 0.993% [at 19 µM]
same,activation,[15],-0.539% [at 6.97 µM] and -0.536% [at 15.8 µM]
same,activation,[2],0.411% [at 5.23 µM] and -0.526% [at 11.8 µM]
same,"activity change, negative = cytotoxicity",[5],1.38% [at 5.99 µM] and -6.37% [at 13.5 µM]
same,"activity change, negative = cytotoxicity",[6],0.0381% [at 5.99 µM] and -13.2% [at 13.5 µM]
same,"activity change, negative = cytotoxicity",[16],-9.2% [at 5.99 µM] and -2.12% [at 13.5 µM]
same,"activity, negative = inhibition",[8],2.23% [at 5.62 µM] and 1.08% [at 12.7 µM]
same,activation,[17],-0.411% [at 7.02 µM] and 1.58% [at 15.9 µM]
same,Potency,[9],2.52 µM (active)
same,activation,[10],-0.78% [at 6.97 µM] and -0.406% [at 15.8 µM]
same,"activity change, negative = inhibition",[11],0.663% [at 8.39 µM] and -0.0752% [at 19 µM]
same,activation,[20],0.827% [at 19 µM]
same,activation,[12],-2.86% [at 8.39 µM]
same,"activity change, negative = inhibition",[13],-2.41% [at 8.38 µM] and 1.11% [at 18.9 µM]
CCN(CC)CCOC(=O)C1(C2CCCCC2)CCCCC1,Potency,[1],inactive
same,Potency,[15],inactive
same,Potency,[2],inactive
same,Potency,[5],inactive
same,Potency,[6],inactive
same,Potency,[11],inactive
Cc1ccc2c(Br)cc(Br)c(O)c2n1,Potency,[14],inactive
same,Potency,[15],inactive
same,Potency,[2],inactive
same,Potency,[3],inactive
same,Potency,[4],inactive
same,Potency,[5],inactive
same,Potency,[6],inactive
same,Potency,[16],inactive
same,Potency,[7],inactive
same,Potency,[8],inactive
same,Potency,[17],inactive
same,Potency,[9],inactive
same,Potency,[10],inactive
same,Potency,[18],inactive
same,Potency,[11],inactive
same,Potency,[12],inactive
CN[C@H]1CC[C@@H](c2ccc(Cl)c(Cl)c2)c2ccccc21,Potency,[1],inactive
same,Potency,[15],inactive
same,Potency,[2],inactive
same,Potency,[4],inactive
same,Potency,[5],inactive
same,Potency,[6],inactive
same,Potency,[16],inactive
same,Potency,[7],inactive
same,Potency,[19],inactive
same,Potency,[11],inactive
same,Potency,[12],inactive
